In PubChem BioAssay AID1567 (National Center for Advancing Translational Sciences (NCATS), 2009):
Inconclusive results are not listed. Where a call stands in place of a potency, no number is given. Calls of active or inactive are those of the source. The call rests on the fitted dose curve; in most records, active means well fitted inhibition curve with a large enough effect; inconclusive means small, poorly fitted or top-dose-only effect, or effect the other way; inactive means no such curve, though single readings can be large or run the other way.

Biological target: Thyroid hormone receptor beta (Homo sapiens) (UniProt P10828)
Sequence (P10828 whole entry, looked up): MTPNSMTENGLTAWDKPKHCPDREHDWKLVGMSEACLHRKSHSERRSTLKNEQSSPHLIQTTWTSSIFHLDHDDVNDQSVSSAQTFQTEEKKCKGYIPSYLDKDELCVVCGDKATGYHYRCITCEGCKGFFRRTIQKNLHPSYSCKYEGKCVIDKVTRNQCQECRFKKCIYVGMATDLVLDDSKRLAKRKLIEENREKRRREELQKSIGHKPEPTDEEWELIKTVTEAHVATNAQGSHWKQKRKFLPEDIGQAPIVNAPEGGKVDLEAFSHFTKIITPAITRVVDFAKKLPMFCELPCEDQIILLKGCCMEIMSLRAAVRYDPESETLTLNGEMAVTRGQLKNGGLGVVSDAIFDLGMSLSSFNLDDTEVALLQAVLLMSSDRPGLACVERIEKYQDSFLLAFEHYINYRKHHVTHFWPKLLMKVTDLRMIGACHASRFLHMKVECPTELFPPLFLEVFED
Experiment: Cell-based Gene Reporter Secondary Assay to Characterize qHTS Inhibitors of the Interaction of Thyroid Hormone Receptor and Steroid Receptor Coregulator 2
Conditions: WRO cells TRbeta TRE-luciferase, T3-stimulated, 16 h; series mostly up to 29.9 µM
Excerpt: NIH Molecular Libraries Probe Production Network [MLPCN] NIH Chemical Genomics Center [NCGC] MLPCN Grant: DK058080 Assay Provider: R. Kip Guy, St. Jude Children's Research Hospital NCGC Assay Overview: Thyroid receptor (TR) regulates many homeostatic processes including basal metabolism, cardiovascular function, body weight, and lipid trafficking. TR modulators are potential therapeutics for obesity and hyperlipidemias but current thyroid analogs have undesirable side effects, particularly cardiac stimulation. This secondary assay characterized selected actives identified in the qHTS for Inhibitors of the Interaction of Thyroid Hormone Receptor and Steroid Receptor Coregulator 2. The human follicular thyroid carcinoma cell line WRO (kindly provided by Dr. M. D. Ringel) stably expresses TRbeta and a luciferase reporter gene fused to TR response element. The addition of T3 ligand elevates expression of the TRE luciferase reporter. This assay measures the transcriptional activity of compounds.
NCGC Assay Protocol Summary: Cells were maintained in RPMI 1640 culture medium supplemented with 10% heat-inactivated FBS, 0.33 mg/ml hygromycin, 0.33 mg/ml geneticin, 50 units/ml penicillin, 50 ug/ml streptomycin. Cells were harvested and resuspended at 330,000 cells/ml in assay medium (50% DMEM 50% F-12 medium without Phenol-Red (Cellgro #16-405-CV), L-glutamine, 10% heat inactivated and charcoal treated FBS, 100 uM non-essential amino acid, 50 units/ml penicillin, 50 ug/ml streptomycin). Cells were dispensed at 10,000 cells/30 ul/well into 384 well plates (Corning 3917) and incubated 12 h at 37 C and 5% CO2. Compounds and T3 (100nM final concentration) were added using a pin tool and plates were incubated 16 h incubation at 37 C and 5% CO2. Following incubation, plates were equilibrated at ambient temperature for 30 min, 30 ul of Bright-Glo (Promega) was added and luminescence was detected by an EnVision (PerkinElmer).

SMILES	Potency
O=C(O)[C@H]1CN(CCCP(=O)(O)O)CCN1	inactive
Cn1c(NNC(=O)c2c(F)cccc2F)cc(=O)n(C)c1=O	inactive
CCc1ccc2c(c1)c1nc(C)sc1n2CC	inactive
O=C(NNc1cc(N2CCOCC2)nc(N2CCOCC2)n1)c1ccc([N+](=O)[O-])cc1	inactive
COc1ccc2ccc3c(c2c1)N=CC1(O3)N(C)c2ccccc2C1(C)C (stereo not given)	inactive
Cc1ccc(OC(=S)Nc2ccc(O)cc2)cc1	inactive
CCSc1ncc(Cl)c(C(=O)Nc2nc3ccc(OC)cc3s2)n1	inactive
Cc1ccc2c(CC(=O)Nc3c(C(=O)c4ccc(F)cc4)oc4ccccc34)coc2c1C	inactive
CN1CCc2ccc3c4c2[C@]1(C)Cc1cccc(c1-4)OCO3	7.94 µM (active)
CC(NC(=O)Nc1ccc(O)cc1)(C(F)(F)F)C(F)(F)F	inactive
Nc1cccnc1Sc1cc(Cl)c(Cl)cc1Cl	inactive
Cc1ccc(-c2nc(S(=O)(=O)c3ccc(F)cc3)c(SCC(=O)NCC3CCCO3)o2)cc1 (stereo not given)	inactive
CC1=NN(c2ccc(F)cc2)C(=O)C1C(c1cccc(O)c1)c1c(C)[nH]n(-c2ccc(F)cc2)c1=O (stereo not given)	inactive
COc1ccc(-c2nc(CS(=O)CC(=O)NCc3ccccn3)c(C)o2)cc1 (stereo not given)	inactive
Cc1cc(C)cc(OCC(=O)NCCc2nc3ccccc3[nH]2)c1	inactive
CCOC(=O)c1cnc2nc(NCc3ccc(OC)c(OC)c3)[nH]n2c1=O	inactive
O=C(Nc1nc2ccc(Cl)cc2s1)c1ccc(N2CCCCC2)c([N+](=O)[O-])c1	inactive
CN1c2ccccc2C(C)(C)C12C=Nc1c(cc(N3CCOCC3)c3ccccc13)O2 (stereo not given)	inactive
CN1c2ccccc2C(C)(C)C12C=Nc1c(ccc3ccccc13)O2 (stereo not given)	4.47 µM (active)
Nc1cnccc1C(=O)O	inactive

SMILES	Potency
CC1=NN(Cc2ccccc2)C(=O)C1	inactive
CN1N=C(C(C)(C)C)CC1=O	inactive
O=c1cc(C23CC4CC(CC(C4)C2)C3)[nH][nH]1	inactive
C=CCNC(=O)/C(C#N)=C\c1cc(Cl)c(OCC)c(OC)c1	inactive
CCCc1nc2c(=O)n(C)c(=O)nc-2n(C)n1	0.794 µM (active)
CCOC(=O)C(NC(=O)Nc1ccc(O)cc1)(c1ccccc1)C(F)(F)F (stereo not given)	inactive
COc1cc(NC(C)CCCN)c2ncccc2c1 (stereo not given)	22.4 µM (active)
Cn1cc(/C=C2\SC(=S)N(NC(=O)c3ccccc3)C2=O)c2ccccc21	inactive
Cc1nnc(SCC(=O)Nc2ccc(N(C)C)cc2)[nH]c1=O	inactive
CCOc1cc(C(c2c(C)[nH][nH]c2=O)c2c(C)[nH][nH]c2=O)ccc1OS(=O)(=O)c1ccc(C)cc1	inactive
C=CCSc1nnc2n(-c3ccccc3OC)c(=O)c3c4c(sc3n12)CCC4	inactive
CCC(CNc1cc(OC)cc2cccnc12)NC1CCCCC1 (stereo not given)	6.31 µM (active)
Cc1nc2ccccc2n2c(O)c(CC(=O)O)cc12	inactive
COc1cc(NCCCC(C)N)c2ncccc2c1 (stereo not given)	3.16 µM (active)
CN(C)c1cc(Cl)c2nonc2c1N	inactive
Cc1cccc(S(=O)(=O)c2cn(Cc3ccccc3)c3cc(N4CCC(C)CC4)c(F)cc3c2=O)c1	inactive
Nc1cc(-c2ccncc2)c[nH]c1=O	14.1 µM (active)
CCC(NC(=O)Nc1ccc(O)cc1)(C(F)(F)F)C(F)(F)F	inactive
CCOc1cc(N2CCOCC2)c(OCC)cc1NC(C)C(=O)N1CCN(CC)CC1 (stereo not given)	inactive
CCOc1ccc(NC(=O)C(c2ccccn2)N(C(=O)CCl)c2ccc(F)cc2)cc1 (stereo not given)	inactive
